Data reported in PubChem BioAssay AID588475 (Sanford-Burnham Center for Chemical Genomics, 2011).
About 2,100 (0.6%) of roughly 350,000 compounds were called active. What follows is part of a selection rich in actives, with near analogues and random picks from the rest. Unmarked numbers belong to inactive results.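 The calls were made as follows: active = inhibition of the ligand-induced calcium signal above about 50% at the single tested concentration (limit read from the data); inactive = the rest.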

Experiment: blockers of CRF-evoked CRF-R2/CRF-BP calcium response – cell-based, HEK293, calcium dye fluorescence, uHTS, primary screen (AID 588475)
Settings: CRF-induced calcium fluorescence, at 11.8 µM, stronger effect = higher value

| SMILES | inhibition |
| --- | --- |
| COCC(=O)N1CCc2ccc(NC(=O)c3ccccc3Cl)cc2C1 | 6.03% |
| COCCn1c(C)cc(C(=O)CSc2nc3ccccc3c(=O)n2C(C)COC)c1C (stereo not given) | 25.5% |
| O=C(CSc1nc(-c2ccccc2)cs1)Nc1cccc([N+](=O)[O-])c1 | 27.9% |
| OC(C#CCN1CCOCC1)(c1ccccc1)C1CCCCC1 (stereo not given) | -6% |
| CCc1ccc(NC(=O)CC2C(=O)NCCN2C(=S)Nc2ccccc2)cc1 (stereo not given) | -42.6% |
| CCc1ccc(N2CC(C(=O)N3CCCCCC3)CC2=O)cc1 (stereo not given) | -21.4% |
| COC(=O)[C@]1(Cc2ccccc2)N[C@H](CN(C)S(=O)(=O)c2ccc(OC(F)(F)F)cc2)[C@@H]2C(=O)N(Cc3ccccc3)C(=O)[C@@H]21 | -0.07% |
| Cn1nnc2cc(C(=O)NCCC3=CCCCC3)ccc21 | 69% (active) |
| O=C(NNC(=S)NCCCN1CCOCC1)c1ccncc1 | 1.88% |
| COc1ccccc1C(=O)N1CCN=C1SCc1cccnc1 | 11.4% |
| O=C(CN1CCC(NC(=O)Nc2ccccc2)CC1)Nc1cccc([N+](=O)[O-])c1 | 13.2% |
| O=S(=O)(Nc1cc(Cl)ccc1N1CCOCC1)c1ccccc1Cl | 3.16% |
| O=C(CN1C(=O)CC(c2ccccc2)=Nc2ccccc21)NC1CCCCC1 | 3.75% |
| Cc1ccc(OCC(=O)Nc2ccccc2C(=O)NC2CC2)cc1C | 0.16% |
| CN(C)CCN(C(=O)CN1C(=O)c2ccccc2C1=O)c1nc2cc3c(cc2s1)OCCO3 | 85.2% (active) |
| CCc1ccc(C(=O)NC(=S)Nc2ccccc2N2CCOCC2)cc1 | 125% (active) |
| O=C(COc1ccc(Cl)cc1)NCCSc1ccccc1 | 9.25% |
| COC(=O)C1=CO[C@@H](O[C@@H]2O[C@H](CO)[C@@H](O)[C@H](O)[C@H]2O)C2C1C[C@H](O)[C@@H]2C (stereo not given in full) | 1.31% |
| Cc1cc(C(=O)OC(C)C(=O)NC2CCCCC2C)c(C)o1 (stereo not given) | -2.53% |
| CN(CCC(=O)Nc1cc(S(=O)(=O)N(C)C)ccc1Cl)CC(=O)Nc1ccc(F)cc1 | -7.88% |
| COc1ccc(C(=O)NCCNc2ccc([N+](=O)[O-])cn2)cc1 | 3.69% |
| CCCOc1ccc(CNC(=O)C2CCN(c3nn4c(=O)cc(C)nc4s3)CC2)cc1 | 4.13% |
| COc1ccc(/C=C/C(=O)Nc2c(C)nn(C)c2C)cc1COc1ccc(Br)cc1 | 60.5% (active) |
| COc1ccc(OC)c(S(=O)(=O)Nc2c(C)nn(C)c2C)c1 | 6.33% |
| COC(=O)Nc1ncc(CN2C(=O)c3ccccc3C2=O)s1 | -1.89% |
